These results are taken from paper PMC4336329 (PLoS ONE, 2015).

Structures are written as SMILES. Screen size: about 310,000 compounds; about 14,000 (4.5%) showed an effect of 50% or more. Effects have a minus sign here. The sample holds strong results, similar compounds and a random draw of the others, so the mix is not that of the screen.
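Also: peak tail current of the secondary pulse compared with the same well before compound.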

The target in this assay is human ether-à-go-go-related gene (hERG) potassium channel (human, UniProt Q12809). The assay is described as follows: primary screen, population patch clamp on CHO cells stably expressing hERG; higher = less effect of the substance.
human ether-à-go-go-related gene (hERG) potassium channel, sequence (Q12809 whole entry, looked up): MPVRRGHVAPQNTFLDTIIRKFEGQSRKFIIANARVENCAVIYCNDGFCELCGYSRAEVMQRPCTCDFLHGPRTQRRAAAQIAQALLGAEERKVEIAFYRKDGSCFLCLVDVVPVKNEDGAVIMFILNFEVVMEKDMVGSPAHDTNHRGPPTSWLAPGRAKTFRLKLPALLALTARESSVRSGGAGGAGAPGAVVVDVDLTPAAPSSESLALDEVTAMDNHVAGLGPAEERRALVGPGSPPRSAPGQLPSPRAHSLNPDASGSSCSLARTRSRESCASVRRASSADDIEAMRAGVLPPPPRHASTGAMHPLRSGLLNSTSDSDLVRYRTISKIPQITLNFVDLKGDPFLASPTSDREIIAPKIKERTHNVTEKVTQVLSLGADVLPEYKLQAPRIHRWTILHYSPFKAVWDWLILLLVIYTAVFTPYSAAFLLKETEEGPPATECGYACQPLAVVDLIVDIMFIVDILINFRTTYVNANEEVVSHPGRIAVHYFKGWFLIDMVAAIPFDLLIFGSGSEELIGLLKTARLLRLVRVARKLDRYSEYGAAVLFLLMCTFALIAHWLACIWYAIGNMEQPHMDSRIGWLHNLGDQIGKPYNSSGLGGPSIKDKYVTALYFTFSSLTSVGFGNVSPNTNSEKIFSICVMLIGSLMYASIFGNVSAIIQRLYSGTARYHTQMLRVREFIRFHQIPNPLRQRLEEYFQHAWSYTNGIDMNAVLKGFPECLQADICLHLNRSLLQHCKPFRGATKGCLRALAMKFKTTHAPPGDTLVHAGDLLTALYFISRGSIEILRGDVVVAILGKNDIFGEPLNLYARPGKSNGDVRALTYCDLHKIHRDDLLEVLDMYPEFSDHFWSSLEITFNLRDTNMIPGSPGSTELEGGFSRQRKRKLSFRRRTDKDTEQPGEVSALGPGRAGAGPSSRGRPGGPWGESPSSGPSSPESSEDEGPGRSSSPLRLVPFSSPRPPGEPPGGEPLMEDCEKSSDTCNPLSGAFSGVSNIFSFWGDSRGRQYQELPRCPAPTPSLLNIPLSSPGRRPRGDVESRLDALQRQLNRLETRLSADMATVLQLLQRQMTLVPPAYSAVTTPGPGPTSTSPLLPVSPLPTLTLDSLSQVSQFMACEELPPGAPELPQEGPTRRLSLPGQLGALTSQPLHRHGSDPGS
On to `COCc1nc2ccccc2n1CCc1ccccc1`, for which the “hERG current change (%, negative = inhibition) at 10uM” value is -33.6%.
The same measure for `Cc1cccc(NC(=O)C2C(c3ccccc3)C2(Cl)Cl)c1` (centres unmarked): -5.35%; for `CNc1nc(NCc2ccccc2)c2ccccc2n1.Cl`: -68.1%.
Regarding `CCN(CC)CCN(C(=O)c1ccc2c(c1)OCCO2)c1nc2cc3c(cc2s1)OCO3.Cl`, the “hERG current change (%, negative = inhibition) at 10uM” value was -67.3%.
Regarding `O=C(Oc1c(Cl)cc(Cl)c2ccccc12)N1CCCC1`, the “hERG current change (%, negative = inhibition) at 10uM” value came out at -25.9%.
The same measure for `CC(NC(=O)/C(=C/c1cccc([N+](=O)[O-])c1)NC(=O)c1ccco1)C(=O)O` (centres unmarked): 0.397%.
With `O=C(COc1ccc(C(=O)NCc2cccnc2)cc1)Nc1cccc(C(F)(F)F)c1`, the “hERG current change (%, negative = inhibition) at 10uM” value is given as -60.6%.
The same measure for `CCOc1ccc(N2C(=O)CC(N)C2=O)cc1` (centres unmarked): 1.65%.
As to `O=C(NCc1cccnc1)C1CCCN(S(=O)(=O)c2ccc(Br)cc2)C1` (centres unmarked), the “hERG current change (%, negative = inhibition) at 10uM” value is on record as -41.6%.
With `CCOc1ccc(NC(=O)CSc2ccc3nnc(-c4ccccn4)n3n2)cc1` the figure was -54.3%.
Take `O=C(CCN=C1NS(=O)(=O)c2ccccc21)OCC(=O)c1ccc(F)c(F)c1`: the “hERG current change (%, negative = inhibition) at 10uM” value is 11%.
As to `COc1ccc(-c2cn(-c3ccc(SC(F)F)cc3)c3[n+]2CCC3)cc1OC.[Br-]`, the “hERG current change (%, negative = inhibition) at 10uM” value is recorded as -62.4%.
With `Cc1cc(O)c(-c2n[nH]c3c2C(c2cccc(O)c2)N(Cc2cccnc2)C3=O)cc1Cl` (centres unmarked), the “hERG current change (%, negative = inhibition) at 10uM” value is given as 11.4%.
Regarding `Cc1[nH]nc2c1C1(C(=O)Nc3ccc([N+](=O)[O-])cc31)C(C#N)=C(N)O2` (centres unmarked), the “hERG current change (%, negative = inhibition) at 10uM” value was 24.9%.
With `Cc1ccc(C(=O)N2CCN(c3ccc([N+](=O)[O-])cc3)CC2)o1` the figure was -80.2%; with `Cc1nn(Cc2ccccc2)c(C)c1C(=O)N1CCN(CC(=O)Nc2ccc(F)cc2)CC1`, -62.6%; with `CCOC(=O)c1[nH]ncc1CN1CCCC(C(=O)c2ccc(OC)cc2C)C1` (centres unmarked), -49.4%.
In the case of `Cc1ccccc1NC(=O)c1ccc([N+](=O)[O-])o1`, the “hERG current change (%, negative = inhibition) at 10uM” value is given as 11.5%.
The same measure for `CC(C)(C)OC(=O)NC(CC(=O)OCc1ccccc1)C(=O)O` (centres unmarked): 10.1%.
As to `CCCN1CCCC(C(=O)c2cc(C)c(OC)c(C)c2)C1` (centres unmarked), the “hERG current change (%, negative = inhibition) at 10uM” value is listed as -3.65%.
The same measure for `COc1ccc(Cl)cc1S(=O)(=O)N1CCCC(C(=O)NCc2ccncc2)C1` (centres unmarked): -25.7%; for `Cc1ccc(C(=O)N/C(=C/c2ccc(-c3ccc(Br)cc3)o2)C(=O)NC2CCS(=O)(=O)C2)cc1` (centres unmarked): -6.35%; for `O=[N+]([O-])c1ccc(N2CCN(S(=O)(=O)c3ccccc3[N+](=O)[O-])CC2)cc1NCc1cccnc1`: -8.91%.
Turning to `Cc1cc(C)cc(OCC(=O)Nc2cc(C)on2)c1`, the “hERG current change (%, negative = inhibition) at 10uM” value came to 15.9%.
The same measure for `Cc1cccc(OCCCn2c(CO)nc3ccccc32)c1`: -32.3%; for `COc1cc(C(=O)NCCOc2cc(C)cc(C)c2)c(Br)c(OC)c1OC`: -18.4%.
With `O=C(NCCN1CCOCC1)c1cccc(NS(=O)(=O)c2ccc(Br)cc2)c1`, the “hERG current change (%, negative = inhibition) at 10uM” value is reported as -34.3%.
With `Cc1noc(C)c1S(=O)(=O)Nc1ccc(C(=O)N2CCN(c3cccc(Cl)c3)CC2)cc1` the figure was -4.16%; with `CC(C)CN(C(=O)Cn1c(C(F)(F)F)nc2ccccc21)C1CCS(=O)(=O)C1` (centres unmarked), -9.53%.
With `Cc1cc(NCc2ccccc2)nc2ccccc12` the figure was -50.9%.
The same measure for `O=c1[nH]c(/C=C\c2ccccc2F)nc(O)c1[N+](=O)[O-]`: 17.5%; for `C(#Cc1ccccc1)C[N+]1(CC#Cc2ccccc2)CCCC1.[Br-]`: -55.5%; for `NC(=O)C1CCN(Cc2nc(-c3ccccc3)no2)CC1`: -14.1%.
In the case of `Cc1ccc(S(=O)(=O)N2CCC(C(=O)NCc3ccccc3Cl)CC2)cc1`, the “hERG current change (%, negative = inhibition) at 10uM” value turned out to be -4.47%.
With `COc1ccc(NC(=O)C2CCCN2C(=O)NC2CCCCC2)cc1` (centres unmarked) the figure was -2.82%; with `Cc1ccc(OCCN2CCCC2)cc1.O=C(O)C(=O)O`, -3.76%.
The same measure for `Cc1cccc(Cn2c(SCCN3CCOCC3)nc3c2c(=O)n(C)c(=O)n3C)c1`: -26.2%.
With `CCn1nc(C)c(CN2CCCC(CO)(Cc3cccc(Cl)c3)C2)c1C` (centres unmarked) the figure was -40.8%.
For the compound `CCC(=O)Nc1sc2c(c1C(N)=O)CCN(Cc1ccccc1)C2.Cl`, the “hERG current change (%, negative = inhibition) at 10uM” value is given as -53.3%.
The same measure for `CN(C(=O)Cn1c(=O)oc2ccccc21)C1CCCCC1`: -1.73%.
With `Cn1ncc(Br)c1C(=O)NC1CCCC1` the figure was 24.1%; with `COc1ccccc1NC(=O)c1ccc(-c2ccccc2[N+](=O)[O-])o1`, 26.7%.
With `Clc1ccc(-c2noc(CN3CCCC3)n2)cc1` the figure was -15.1%.
For the compound `Cc1ccccc1NC(=O)c1ccc2ccccc2c1`, the “hERG current change (%, negative = inhibition) at 10uM” value is given as -8.12%.
The same measure for `O=C(CN(C(=O)c1csnn1)c1cccc2ccccc12)NC1CCCC1`: -2.34%.
With `COc1cccc(CSc2nnnn2-c2ccc(O)cc2)c1`, the “hERG current change (%, negative = inhibition) at 10uM” value turned out to be -18.5%.
The same measure for `CCOC(=O)c1cnn(-c2cc(Oc3ccccc3C)ncn2)c1N`: 14.4%.
The same measure for `C=CCc1cc(Cl)ccc1OCCCNC(C)CC.O=C(O)C(=O)O` (centres unmarked): -55.7%.
`CC(NC(=O)CN1CCc2ccccc21)c1ccccc1` (centres unmarked): the “hERG current change (%, negative = inhibition) at 10uM” value is reported as 8.5%.
The same measure for `O=C(CN1CCN(c2ccccn2)CC1)Nc1ccc2ccccc2c1`: -43.9%.
Consider `CCS(=O)(=O)N1CCC(C(=O)NCCCN2CCN(c3ccccc3F)CC2)CC1`, for which the “hERG current change (%, negative = inhibition) at 10uM” value was -16.3%.
Consider `Oc1ccccc1/C=N/NC(=S)NC1CC2CC1C1C=CCC21` (centres unmarked), for which the “hERG current change (%, negative = inhibition) at 10uM” value worked out at 27.3%.
With `CCOC(=O)C1(Cc2cccc(OC)c2)CCN(Cc2cccn2-c2nccs2)CC1` the figure was -72%; with `O=C(Nc1ccccc1)/C(=C/c1ccc([N+](=O)[O-])cc1)NC(=O)c1ccccc1`, 8.2%.
With `O=C(Nc1ccc(Cl)c(C(F)(F)F)c1)NC1CC2CCCC(C1)N2C1CC1` (centres unmarked) the figure was -10.1%.
`O=C(Cn1c(=O)c2cccn2c2cccnc21)N1CCN(c2ccc(Cl)cc2)CC1`: the “hERG current change (%, negative = inhibition) at 10uM” value was -47%.
For the compound `CC1CCCCC12NC(=O)N(Cn1nnc3ccccc3c1=O)C2=O` (centres unmarked), the “hERG current change (%, negative = inhibition) at 10uM” value is -17.2%.
With `CCOC(=O)C1CSC(CC(=O)Nc2ccc(Cl)cc2)C(=O)N1` (centres unmarked) the figure was -14.9%.
With `C=CCNC(=O)/C(=C/c1cccc([N+](=O)[O-])c1)NC(=O)c1ccco1` the figure was -27.5%.
